{"source": "PubChem BioAssay AID588453", "about": "(National Center for Advancing Translational Sciences (NCATS), 2011)", "note": "Out of some 390,000 compounds screened, about 4,000 (1%) were called active. Where a call stands in place of a potency, no number is given. About 4% were inconclusive and are not listed. The call rests on the fitted dose curve; in most records, active means well fitted inhibition curve with a large enough effect; inconclusive means small, poorly fitted or top-dose-only effect; inactive means no such curve, though single readings can be large or run the other way. The full list was thinned out, with actives kept by preference. Potency means the concentration at half of the fitted maximal effect.", "data": [{"biological_target": "Thioredoxin reductase 1, cytoplasmic (Rattus norvegicus) (UniProt O89049)", "sequence (O89049 whole entry, looked up)": "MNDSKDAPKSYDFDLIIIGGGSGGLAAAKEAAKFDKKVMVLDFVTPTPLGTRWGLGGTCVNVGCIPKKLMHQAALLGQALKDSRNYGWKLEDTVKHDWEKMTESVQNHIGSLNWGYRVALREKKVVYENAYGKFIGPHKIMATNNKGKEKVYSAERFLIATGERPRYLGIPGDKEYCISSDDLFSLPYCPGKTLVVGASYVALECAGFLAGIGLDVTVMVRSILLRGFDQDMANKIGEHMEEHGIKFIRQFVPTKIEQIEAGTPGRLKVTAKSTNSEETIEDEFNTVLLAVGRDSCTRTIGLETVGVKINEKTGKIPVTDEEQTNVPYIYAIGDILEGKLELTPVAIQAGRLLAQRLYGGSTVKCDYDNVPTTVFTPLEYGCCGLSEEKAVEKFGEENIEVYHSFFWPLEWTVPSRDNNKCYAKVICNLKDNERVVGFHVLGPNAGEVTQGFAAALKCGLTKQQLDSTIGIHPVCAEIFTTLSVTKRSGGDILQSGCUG", "test": "qHTS Assay for Inhibitors of Mammalian Selenoprotein Thioredoxin Reductase 1 (TrxR1): qHTS; further: nearly all actives have a fitted effect of over 65% in size", "settings": "recombinant rTrxR1, NADPH fluorescence consumption, selenite substrate; series mostly up to 114 µM", "how_it_was_run": "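Rat TrxR1 (90 nM in the dispensed reagent) was pre-reduced with 400 uM NADPH for 5 min at room temperature, then incubated with compound for 15 min. After 400 uM selenite was added, NADPH fluorescence (Ex 340/Em 450 nm) was followed for 8 min.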", "values": [{"smiles": "O=C(CCN1CCc2ccccc2C(O)(c2ccccc2)C1)c1ccc2c(c1)OCCO2", "note": "(stereo not given)", "Potency": "0.708 µM (active)"}, {"smiles": "COc1ccc(OC)c(CNC(=O)c2c3c(nc4ccccc24)C(=O)N(C2CCCCC2)C3)c1", "Potency": "inactive"}, {"smiles": "CC(C)c1ccc(C2C(C(=O)c3ccco3)=C(O)C(=O)N2CC2CCCO2)cc1", "note": "(stereo not given)", "Potency": "inactive"}, {"smiles": "CC1CCC2(CC1)N=C(c1ccccc1)C(=O)N2CC(=O)Nc1ccc(F)c(Cl)c1", "note": "(stereo not given)", "Potency": "inactive"}, {"smiles": "O=[N+]([O-])c1c(NCCO)cc(Sc2nc3ccccc3s2)c2nonc12", "Potency": "1.12 µM (active)"}, {"smiles": "CCc1ccc(NS(=O)(=O)c2ccc3[nH]cc(C(=O)NCCc4cccc(C)c4)c(=O)c3c2)cc1", "Potency": "inactive"}, {"smiles": "Cc1ccc(C(=O)Nc2ccc3[nH]c(=O)c(=O)[nH]c3c2)cc1", "Potency": "inactive"}, {"smiles": "O=S(=O)(Nc1ccc2nc(-c3ccco3)[nH]c2c1)c1ccccc1", "Potency": "56.2 µM (active)"}, {"smiles": "COc1ccc(OCCn2cc(C(=O)C3CCCCC3)c3ccccc32)cc1", "Potency": "inactive"}, {"smiles": "Cc1cccc2sc(N(CCCN(C)C)C(=O)CCS(=O)(=O)c3ccccc3)nc12", "Potency": "15.8 µM (active)"}, {"smiles": "CCOC(=O)c1c(C)oc2nc(C)nc(N(CC(C)C)CC(C)C)c12", "Potency": "inactive"}, {"smiles": "CN(C)c1cccc(C(=O)Nc2nc3ccc(S(=O)(=O)NC(C)(C)C)cc3s2)c1", "Potency": "inactive"}, {"smiles": "O=C(NCC1CC1)C1(C(F)(F)F)C/C(=C\\CCO)CCCO1", "note": "(stereo not given)", "Potency": "inactive"}, {"smiles": "C=CCN1C(=O)C(O)(CC(=O)c2ccccn2)c2ccccc21", "note": "(stereo not given)", "Potency": "inactive"}, {"smiles": "O=C(NC(=S)Nc1cccc(-c2ccc(CO)o2)c1)c1cccs1", "Potency": "39.8 µM (active)"}, {"smiles": "COc1ccc(C(CCN2CCOCC2)c2c(OC)cc(OC)c3c2OC(=O)CC3c2ccc(OC)cc2)cc1", "note": "(stereo not given)", "Potency": "inactive"}, {"smiles": "Cc1nc2ccc(S(=O)(=O)N(CC(=O)Nc3ccc(F)cc3)Cc3ccccc3)cc2s1", "Potency": "inactive"}, {"smiles": "O=[N+]([O-])c1ccc(/C=C/c2ccc3cccnc3c2)cc1", "Potency": "inactive"}, {"smiles": "COc1ccc(NC(=O)COCc2cc(-c3ccco3)on2)cc1", "Potency": "inactive"}, {"smiles": "Cc1cc(NC(=O)CCC(=O)N(CC(=O)NC2CCCC2)c2ccc(F)cc2)no1", "Potency": "inactive"}, {"smiles": "Cc1nnc(SCc2cc(=O)[nH]c(N3CCN(Cc4ccccc4)CC3)n2)s1", "Potency": "inactive"}, {"smiles": "CC(C)(C)C1CCC(NC(=O)c2cnn3c2NC(=C2CC2)C=C3C(F)F)CC1", "note": "(stereo not given)", "Potency": "inactive"}, {"smiles": "Cc1cccc(-n2ncc(C(=O)N3CCN(c4ccc(Cl)cc4)CC3)c2C2CCN(C(=O)OC(C)(C)C)CC2)c1", "Potency": "inactive"}, {"smiles": "COc1ccc(C(=O)C2CCCN(S(=O)(=O)c3cccc(C)c3)C2)c(C)c1", "note": "(stereo not given)", "Potency": "inactive"}, {"smiles": "Cc1ccc(C2C(C#N)C(C#N)N3CCCN23)cc1", "note": "(stereo not given)", "Potency": "22.4 µM (active)"}, {"smiles": "C=CC1=C(C(=O)O)N2C(=O)[C@@H](NC(=O)/C(=N/OCC(=O)O)c3csc(N)n3)[C@H]2SC1", "Potency": "inactive"}, {"smiles": "Cc1ccccc1C(=O)Nc1sc2c(c1C(=O)N1CCC(C)CC1)CCCC2", "Potency": "inactive"}, {"smiles": "COc1ccc(S(=O)(=O)Nc2cccc3cccnc23)c(N)c1", "Potency": "inactive"}, {"smiles": "COc1cc(-c2cc3n(C)c(C)c(CCC(=O)Nc4ccc(F)cc4)c(=O)n3n2)cc(OC)c1OC", "Potency": "inactive"}, {"smiles": "CCc1ccc(CNC(=O)c2cc3cc4ccc(OC)cc4nc3o2)cc1", "Potency": "inactive"}, {"smiles": "CCOC(=O)c1c(NC(=O)CCl)sc(C(=O)N(CC)CC)c1C", "Potency": "31.6 µM (active)"}, {"smiles": "COc1ccccc1NC(=O)N(O)C1(C#N)CCCCC1", "Potency": "inactive"}, {"smiles": "Cc1ccc2ccc3c(c2n1)NS(=O)(=O)c1ccccc1-3", "Potency": "inactive"}, {"smiles": "O=C(Cn1ncc2c3ccccc3n(Cc3ccccc3)c2c1=O)NC1CCCCCC1", "Potency": "inactive"}, {"smiles": "O=C(NC(Cc1ccccc1)C(=O)O)/C(=C\\c1ccccc1)NC(=O)c1ccco1", "note": "(stereo not given)", "Potency": "inactive"}, {"smiles": "CCC(=O)N1CCc2cc(Br)cc(S(=O)(=O)CCC(=O)NCc3ccccc3OC)c21", "Potency": "inactive"}, {"smiles": "O=C(CCc1nc(CN2CCN(S(=O)(=O)c3ccc(Br)cc3)CC2)no1)N1CCCCC1", "Potency": "inactive"}, {"smiles": "Cc1ccccc1-c1nc(CS(=O)(=O)CC(=O)NC(C)c2ccccc2)c(C)o1", "note": "(stereo not given)", "Potency": "inactive"}, {"smiles": "Cc1ccc2c(c1)N(C(=O)CCC(=O)NCc1ccccc1F)CC(C)O2", "note": "(stereo not given)", "Potency": "inactive"}, {"smiles": "O=C(OCc1cc(Cl)ccc1OC(F)F)c1cccnc1", "Potency": "inactive"}, {"smiles": "Cc1ccc(Nc2c(-c3ccc(Cl)cc3)nc3sccn23)c(C)c1", "Potency": "inactive"}, {"smiles": "Cc1nccc(-c2ccc(-n3c(C)ccc3C)cc2)n1", "Potency": "79.4 µM (active)"}, {"smiles": "SCc1nc2ccc(Cl)cc2[nH]1", "Potency": "inactive"}, {"smiles": "CCc1ccc(S(=O)(=O)Nc2ccc(C)c(NS(C)(=O)=O)c2)cc1", "Potency": "inactive"}, {"smiles": "CCOc1cccc(C(=O)Nc2nnc(S(=O)(=O)N(C)c3ccc(C)cc3)s2)c1", "Potency": "inactive"}, {"smiles": "Cc1ccc(C)c(Nc2nnc(-c3ccc(C)c(S(=O)(=O)N4CCCCC4)c3)c3ccccc23)c1", "Potency": "inactive"}, {"smiles": "O=C(C1CCC(Cn2c(=O)c3sccc3n(Cc3ccccc3F)c2=O)CC1)N1CCCCC1", "note": "(stereo not given)", "Potency": "inactive"}, {"smiles": "COC(=O)c1ccccc1NC(=S)NC(=O)c1ccccc1F", "Potency": "25.1 µM (active)"}, {"smiles": "CCn1cc(CN2CCC(n3nccc3NC(=O)CCCc3ccccc3)CC2)c(C)n1", "Potency": "inactive"}, {"smiles": "O=C(NCc1ccccn1)[C@]1(C(F)(F)F)C[C@H](CCc2ccccc2)CCCO1", "Potency": "inactive"}, {"smiles": "O=c1cc(-c2ccccc2)n2c(SCc3ccccc3)nnc2[nH]1", "activity change, negative = inhibition": "0.137% [at 57.1 µM] (inactive)"}, {"smiles": "COc1ccccc1N1CCN(C(CNC(=O)C(=O)NCc2ccc(C)cc2)c2cccnc2)CC1", "note": "(stereo not given)", "Potency": "inactive"}, {"smiles": "O=C(O)/C(=C/c1c(C(=O)O)[nH]c2cc(Cl)cc(Cl)c12)c1ccccc1", "Potency": "inactive"}, {"smiles": "CSc1oc(-c2cccs2)nc1S(=O)(=O)c1ccc(Br)cc1", "Potency": "inactive"}, {"smiles": "Cn1c(SCC(=O)Nc2ccc(N3CCOCC3)cc2)nnc1C(F)(F)F", "Potency": "inactive"}, {"smiles": "COc1cccc(CNC(=O)CCc2nc(-c3ccc(C)cc3)no2)c1", "Potency": "inactive"}, {"smiles": "CCN(CC)S(=O)(=O)c1nnc(NC(=O)COc2ccccc2Cl)s1", "Potency": "inactive"}, {"smiles": "CCn1c(CNC(=O)c2ccco2)nnc1SCC(=O)Nc1cccc(F)c1", "Potency": "inactive"}, {"smiles": "CCC1(C)CC(=O)c2c(ccc3oc(C(=O)Nc4ccc(C(C)=O)cc4)c(C)c23)O1", "note": "(stereo not given)", "Potency": "inactive"}, {"smiles": "CSc1ncc(Cl)c(C(=O)Nc2ccc(S(=O)(=O)N3CCCC(C)C3)cc2)n1", "note": "(stereo not given)", "Potency": "inactive"}, {"smiles": "COC(=O)c1cc(NC(=O)c2cnc(SC)nc2-c2ccccc2)cc(C(=O)OC)c1", "Potency": "inactive"}, {"smiles": "CN(C(=O)CC1C(=O)NCCN1Cc1ccc2ccccc2c1)C1CCOCC1", "note": "(stereo not given)", "Potency": "39.8 µM (active)"}, {"smiles": "CCOC(=O)c1c(NC(=O)c2ccc(S(=O)(=O)N3CCCC(C)C3)cc2)sc2c1CCN(C(C)C)C2", "note": "(stereo not given)", "Potency": "inactive"}, {"smiles": "CC1CCN(S(=O)(=O)c2ccc3c(c2)N(CC(=O)NCCc2ccccc2)C(=O)CO3)CC1", "Potency": "inactive"}, {"smiles": "O=C(Nc1nc2ccc(F)cc2s1)c1nc(SCc2ccccc2F)ncc1Cl", "Potency": "inactive"}, {"smiles": "c1ccc(C2c3[nH]c4ccccc4c3CCN2Cc2cccn2-c2cccnc2)nc1", "note": "(stereo not given)", "Potency": "50.1 µM (active)"}, {"smiles": "Cc1ccc(S(=O)(=O)N(C)C)cc1NC(=O)C1Cc2ccccc2CN1C(=O)c1ccco1", "note": "(stereo not given)", "Potency": "39.8 µM (active)"}, {"smiles": "CCCS(=O)(=O)c1ncc(Cl)c(C(=O)Nc2scc(-c3ccccc3)c2C(=O)OCC)n1", "Potency": "4.47 µM (active)"}, {"smiles": "COc1ccc(-c2nc3ccc(C(=O)NCc4ccc(C)cc4)cc3nc2-c2ccc(OC)cc2)cc1", "Potency": "inactive"}, {"smiles": "Cc1cccc(C2CC(=O)Oc3c2c(=O)n(C)c2ccccc32)c1", "note": "(stereo not given)", "Potency": "inactive"}, {"smiles": "CN(C)c1ccc(/C=C/c2sc3ccccc3[n+]2CCCCBr)cc1", "Potency": "inactive"}, {"smiles": "CCNC(=O)Cn1nc(C)n2c(cc3c(OC)cccc32)c1=O", "Potency": "inactive"}, {"smiles": "COc1cc2[nH]c(C)c(CCN3CCN(c4ccccc4)CC3)c2cc1OC", "Potency": "inactive"}, {"smiles": "COc1cccc(C(=O)Oc2cc(C)[nH]c(=O)c2[N+](=O)[O-])c1", "Potency": "inactive"}, {"smiles": "Cc1[nH]c2ccccc2c1C(=O)C(=O)N(C)c1ccccc1", "Potency": "inactive"}, {"smiles": "CSc1ccccc1NC(=O)CCS(=O)(=O)c1nc(-c2cccs2)cc(C(F)(F)F)n1", "Potency": "14.1 µM (active)"}, {"smiles": "COc1ccc(CCNc2nc(-c3ccc(F)cc3)cc(C(F)(F)F)n2)cc1OC", "Potency": "inactive"}, {"smiles": "CSc1ccccc1N1CCN(CCCCCC(=O)NC2CCCc3ccccc32)CC1", "note": "(stereo not given)", "Potency": "inactive"}, {"smiles": "Cc1cccc(NC(=O)Cn2cc(S(=O)(=O)Cc3ccccc3Cl)c3ccccc32)c1", "Potency": "inactive"}, {"smiles": "Cn1c(SCC(=O)N2CCCC2)nnc1-c1cccs1", "Potency": "inactive"}, {"smiles": "O=C(NC(=S)Nc1ccccc1C(=O)O)c1ccc(-c2ccc(Br)cc2)o1", "Potency": "44.7 µM (active)"}, {"smiles": "Cn1c(=O)c2cn(-c3cccc4ccccc34)cc2n(C)c1=O", "Potency": "inactive"}, {"smiles": "CCOC(=O)c1ccc(NC(=O)c2nc(SCc3ccc(F)cc3)ncc2Cl)cc1", "Potency": "inactive"}, {"smiles": "C=CCN1C(=O)C(O)(CC(=O)c2ccc(Cl)cc2)c2ccccc21", "note": "(stereo not given)", "Potency": "35.5 µM (active)"}, {"smiles": "O=C(Nc1ccc2oc(-c3ccc(O)c(Br)c3)nc2c1)c1cc2ccccc2o1", "Potency": "inactive"}, {"smiles": "Cc1ccc(Cn2c(=O)n(Cc3nc(-c4ccccc4)no3)c(=O)c3cc4c(cc32)OCO4)cc1", "Potency": "inactive"}, {"smiles": "CC(C)CNC(=S)NC(=O)c1ccc(Cl)cc1", "Potency": "14.1 µM (active)"}, {"smiles": "Nc1nc(N)c(N=O)c(N)n1", "Potency": "inactive"}, {"smiles": "Cc1cc(C)c2c(NC(=O)C3CC3)nn(C)c2n1", "Potency": "inactive"}, {"smiles": "Cc1ccc2nc(COc3cccc(NC(=O)c4ccccc4Cl)c3)cc(=O)n2c1", "Potency": "inactive"}]}]}
